From PubChem BioAssay (Tox21)
Values without a mark were called inactive. Inconclusive results are not listed. A call without a number means that no potency is given here. Activity calls are given as the source filed them. Unless noted, the call rests on the fitted dose curve; in most records, active means well fitted curve in the direction sought with a large enough effect in the repeat runs; inconclusive means weak or mixed curves; inactive means no such curve, though single readings can be large; an effect the other way counts as inactive or inconclusive.

Key:
[1] = biological target: Thyrotropin receptor (Homo sapiens) (UniProt P16473); test: qHTS assay to identify small molecule agonists of the thyroid stimulating hormone receptor (TSHR) signaling pathway (AID 1224843; calls by dose curve; further: nearly all actives have a fitted effect of over 45% in size)
Chain of Thyrotropin receptor (Homo sapiens) (P16473 whole entry, looked up): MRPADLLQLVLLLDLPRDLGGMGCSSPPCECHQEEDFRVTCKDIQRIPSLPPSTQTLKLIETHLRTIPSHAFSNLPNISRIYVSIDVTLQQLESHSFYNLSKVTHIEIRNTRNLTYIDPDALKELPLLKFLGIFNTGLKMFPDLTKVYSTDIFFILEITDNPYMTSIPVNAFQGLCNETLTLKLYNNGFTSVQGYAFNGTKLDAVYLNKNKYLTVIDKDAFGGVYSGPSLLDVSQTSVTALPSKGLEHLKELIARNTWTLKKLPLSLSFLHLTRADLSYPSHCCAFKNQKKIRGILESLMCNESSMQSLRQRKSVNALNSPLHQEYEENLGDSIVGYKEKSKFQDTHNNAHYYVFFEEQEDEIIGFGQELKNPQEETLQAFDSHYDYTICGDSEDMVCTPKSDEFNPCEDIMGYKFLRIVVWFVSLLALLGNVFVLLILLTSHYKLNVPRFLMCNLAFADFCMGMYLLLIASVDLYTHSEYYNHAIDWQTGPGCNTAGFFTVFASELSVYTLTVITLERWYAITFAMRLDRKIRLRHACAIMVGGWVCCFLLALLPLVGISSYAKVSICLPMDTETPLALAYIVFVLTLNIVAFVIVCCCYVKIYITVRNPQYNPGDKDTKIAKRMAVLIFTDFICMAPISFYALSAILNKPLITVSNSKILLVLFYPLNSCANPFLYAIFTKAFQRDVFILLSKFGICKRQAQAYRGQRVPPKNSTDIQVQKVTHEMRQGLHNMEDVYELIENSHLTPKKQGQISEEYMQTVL
Outline: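 Steps: seed 800 TSHR-HEK293 cells per well; add test compound and hold 30 min at ambient temperature; dispense cAMP-d2 then anti-cAMP cryptate; incubate 1 h at ambient; measure fluorescence intensity.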

[2] = qHTS assay to identify small molecule agonists of the hypoxia (HIF-1) signaling pathway - cell viability counter screen (AID 1224844; calls by dose curve; further: nearly all actives have a fitted effect of over 50% in size; further: potency means the concentration at half of the fitted maximal effect)
Outline: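 ME-180 HRE-bla cells, 2,000/well, 0.5% dialyzed FBS; 5 hr settle, 17 hr compound at 37C/5% CO2; CCF4-AM reporter read first, then CellTiter-Glo luminescence after 30 min RT.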

[3] = qHTS assay to identify small molecule agonists of H2AX (AID 1224845; active means well fitted activation curve with a large enough effect in the signal ratio in the repeat runs, not every such curve was filed as active; the % refers to the signal ratio)
Outline: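 Wild-type CHO-K1 cells, plated overnight, exposed 3hr at 37C to 15 concentrations (0.76% DMSO final). Lysed, then HTRF anti-pH2AX (S139) cryptate and anti-H2AX-d2 antibodies, 24 hr room temperature; 665/620 nm emission read.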

[4] = qHTS assay to identify small molecule agonists of the hypoxia (HIF-1) signaling pathway (AID 1224846; active means well fitted activation curve with a large enough effect in the signal ratio in the repeat runs, not every such curve was filed as active; the % refers to the signal ratio)
Outline: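 Cell line: CellSensor HRE-bla ME-180; 2,000 cells/well; 0.5% dialyzed FBS; 5 h preincubation; DMSO compound pin transfer; 17 h, 37C, 5% CO2; CCF4-AM added; bla FRET signal scored for activation.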

[5] = qHTS assay to identify small molecule agonists of H2AX - cell viability counter screen (AID 1224847; calls by dose curve; further: top concentration of the series differs between compounds; nearly all actives have a fitted effect of over 30% in size)
Outline: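 Cytotoxicity counter screen in wild-type CHO-K1 cells: a 3 hr compound treatment at 37C across 15 concentrations, followed by CellTiter-Glo luminescence to gauge viable cells.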

[6] = qHTS RealTime-Glo MT Cell Viability Assay in HepG2 cells - 24 hour (AID 1224867); further: nearly all actives have a fitted effect of over 50% in size
Outline: (§1)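 Tox21 10K library screened in qHTS format on HepG2 cells carrying RealTime-Glo reagents. Compounds were added after a 5 h preincubation, and the luminescent signal from continuous culture was measured repeatedly during 40 h treatment.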

[7] = qHTS RealTime-Glo MT Cell Viability Assay in HEK293 cells - 32 hour (AID 1224868); further: top concentration of the series differs between compounds; nearly all actives have a fitted effect of over 50% in size
Outline: (§2)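 Luminescence generated by NanoLuc from substrate produced by living HEK293 cells served as the viability signal. Each value reflects the reading at its stated time point during continuous 40 h compound exposure at 37 C.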

[8] = A CellTox Green Cytotoxicity Assay to monitor cytotoxicity in HEK293 cells - 0 hour (AID 1224869); further: nearly all actives have a fitted effect of over 50% in size
Outline: (§3)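 Nonlytic real-time cytotoxicity: HEK293 + CellTox Green reagent plated, 5 h preincubation, pintool compound addition (23 nL in DMSO), 37 C for 40 h, fluorescence measured at successive time points.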

[9] = qHTS RealTime-Glo MT Cell Viability Assay in HepG2 cells - 40 hour (AID 1224870); further: nearly all actives have a fitted effect of over 50% in size
Outline: (§4)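 HepG2 cells (600/well) mixed with RealTime-Glo MT reagent, settled 5 h at 37 C/5% CO2 before compound addition. Nonlytic NanoLuc luminescence from viable-cell prosubstrate reduction read repeatedly during 40 h treatment at 37 C.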

[10] = A CellTox Green Cytotoxicity Assay to monitor cytotoxicity in HEK293 cells - 40 hour (AID 1224871); further: nearly all actives have a fitted effect of over 45% in size
Outline: as §3

[11] = qHTS RealTime-Glo MT Cell Viability Assay in HEK293 cells - 16 hour (AID 1224872)
Outline: as §2

[12] = qHTS RealTime-Glo MT Cell Viability Assay in HepG2 cells - 8 hour (AID 1224873); further: nearly all actives have a fitted effect of over 55% in size
Outline: as §4

[13] = qHTS RealTime-Glo MT Cell Viability Assay in HEK293 cells - 40 hour (AID 1224874); conditions: RealTime-Glo luminescence; max response: stronger effect = lower value; further: nearly all actives have a fitted effect of over 50% in size
Outline: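 Cells were seeded together with NanoLuc luciferase and a prosubstrate that viable cells reduce to a luciferase substrate. After a 5 h incubation at 37 C/5% CO2, compounds were added and luminescence was measured repeatedly during 40 h of treatment.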

[14] = A CellTox Green Cytotoxicity Assay to monitor cytotoxicity in HEK293 cells - 24 hour (AID 1224875); further: series mostly up to about 77 µM; nearly all actives have a fitted effect of over 45% in size
Outline: as §3

[15] = A CellTox Green Cytotoxicity Assay to monitor cytotoxicity in HepG2 cells - 16 hour (AID 1224876); further: nearly all actives have a fitted effect of over 45% in size
Outline: (§5)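 Read-out is fluorescence of a cyanine dye excluded from live cells that stains DNA of dead HepG2 cells, with signal proportional to cytotoxicity. Plates were read at 0, 8, 16, 24, 32 and 40 h after compound addition.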

[16] = qHTS RealTime-Glo MT Cell Viability Assay in HepG2 cells - 32 hour (AID 1224877); further: nearly all actives have a fitted effect of over 55% in size
Outline: as §1

[17] = A CellTox Green Cytotoxicity Assay to monitor cytotoxicity in HepG2 cells - 24 hour (AID 1224878); further: nearly all actives have a fitted effect of over 45% in size
Outline: as §5

[18] = A CellTox Green Cytotoxicity Assay to monitor cytotoxicity in HepG2 cells - 40 hour (AID 1224879); further: nearly all actives have a fitted effect of over 40% in size
Outline: as §5

Row | Structure (SMILES) | Potency [1] | Potency [2] | Potency [3] | outcome [4] | Potency [5] | Potency [6] | Potency [7] | Potency [8] | Potency [9] | Potency [10] | Potency [11] | Potency [12] | max response [13] | Potency [14] | Potency [15] | Potency [16] | Potency [17] | Potency [18]
1 | CC1(C)O[C@@H]2C[C@H]3[C@@H]4C[C@H](F)C5=CC(=O)C=C[C@]5(C)[C@H]4[C@@H](O)C[C@]3(C)[C@]2(C(=O)CO)O1 | inactive | inactive | inactive | inactive | inactive | inactive | inactive | inactive | inactive | inactive | inactive | inactive | -1.56% | inactive | inactive | inactive | inactive | inactive
2 | Cc1ccc(CO)cc1 | inactive | inactive | inactive | inactive | inactive | inactive | inactive | inactive | inactive | inactive | inactive | inactive | 18.5% | inactive | inactive | inactive | inactive | inactive
3 | CC1(C)S[C@@H]2[C@H](NC(=O)C(c3ccccc3)S(=O)(=O)O)C(=O)N2[C@H]1C(=O)O (some centres undefined) | inactive | inactive | inactive | inactive | inactive | inactive | inactive | inactive | inactive | inactive | inactive | inactive | 0.0341% | inactive | inactive | inactive | inactive | inactive
4 | Cc1ccc(C(C)(C)O)cc1 | inactive | inactive | inactive | inactive | inactive | inactive | inactive | inactive | inactive | inactive | – | inactive | -0.324% | inactive | inactive | inactive | inactive | inactive
5 | Brc1cc(Br)c(Oc2cc(Br)c(Br)cc2Br)cc1Br | inactive | 21.3 µM (active) | inactive | inactive | inactive | inactive | inactive | inactive | inactive | inactive | inactive | inactive | -1.98% | inactive | inactive | inactive | inactive | inactive
6 | O=c1[nH]ncc2ccccc12 | inactive | inactive | inactive | inactive | inactive | inactive | inactive | inactive | inactive | inactive | inactive | inactive | 6.19% | inactive | inactive | inactive | inactive | inactive
7 | C1C[C@@H]2[C@H]3CC[C@H](C3)[C@@H]2C1 | inactive | inactive | inactive | inactive | inactive | inactive | inactive | inactive | inactive | inactive | inactive | inactive | -10.1% | inactive | inactive | – | inactive | inactive
8 | CCC(OCCCOC)OC(C)=O (centres undefined) | inactive | inactive | inactive | inactive | inactive | inactive | inactive | inactive | inactive | inactive | inactive | inactive | 3.03% | inactive | inactive | inactive | inactive | inactive
9 | C=CC(C)(CCC=C(C)C)OC(=O)CC(C)C (centres undefined) | inactive | inactive | inactive | inactive | inactive | inactive | inactive | inactive | inactive | inactive | inactive | inactive | 7.92% | inactive | inactive | – | inactive | inactive
10 | Cc1cc(C)cc(N)c1 | inactive | inactive | inactive | inactive | inactive | inactive | inactive | inactive | inactive | inactive | inactive | inactive | -4.23% | inactive | inactive | inactive | inactive | inactive
11 | CC=C(Cl)Cl | inactive | inactive | inactive | inactive | inactive | inactive | inactive | inactive | inactive | inactive | inactive | inactive | 12.6% | – | inactive | inactive | inactive | inactive
12 | Nc1cccc2c1CN(C1CCC(=O)NC1=O)C2=O (centres undefined) | inactive | inactive | inactive | inactive | inactive | inactive | inactive | inactive | inactive | inactive | inactive | inactive | 2.81% | inactive | inactive | inactive | inactive | inactive
13 | CNC(=O)c1cnn(-c2nc(N)c3ncn([C@@H]4O[C@H](CO)[C@@H](O)[C@H]4O)c3n2)c1 | inactive | inactive | inactive | inactive | inactive | inactive | inactive | inactive | inactive | inactive | – | inactive | 4.42% | inactive | inactive | inactive | inactive | inactive
14 | N#CCCN(CCO)CCO | inactive | inactive | inactive | inactive | inactive | inactive | inactive | inactive | inactive | inactive | inactive | inactive | 0.524% | inactive | inactive | inactive | inactive | inactive
15 | C=C1CCC2CC1C2(C)C (centres undefined) | inactive | inactive | inactive | inactive | inactive | inactive | inactive | inactive | inactive | inactive | – | inactive | 0.0757% | inactive | inactive | inactive | inactive | inactive
